Inconclusive results are not listed. Calls of active or inactive are those of the source. The call rests on the fitted dose curve; in most records, active means well fitted curve in the direction sought with a large enough effect; inconclusive means small, poorly fitted or top-dose-only effect, or another doubt; inactive means no such curve, though single readings can be large; an effect the other way counts as inactive or inconclusive.
Target: Metallo-beta-lactamase type 2 (Klebsiella pneumoniae) (UniProt C7C422)
Sequence (C7C422 whole entry, looked up): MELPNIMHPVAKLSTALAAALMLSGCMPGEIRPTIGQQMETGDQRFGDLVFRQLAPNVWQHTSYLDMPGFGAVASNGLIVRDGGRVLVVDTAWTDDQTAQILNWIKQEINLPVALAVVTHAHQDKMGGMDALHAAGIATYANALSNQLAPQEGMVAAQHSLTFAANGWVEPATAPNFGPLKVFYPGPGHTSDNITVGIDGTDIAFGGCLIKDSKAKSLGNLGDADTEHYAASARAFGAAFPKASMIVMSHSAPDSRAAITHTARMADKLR
Assay: qHTS to identify inhibitors of the New Delhi Metallo-beta-lactamase (NDM): assay validation screen against the NCATS LOPAC Collection (AID 1794843)
Conditions: NDM-1 enzyme, nitrocefin hydrolysis, absorbance 485 nm; series mostly up to 38.4 µM
Procedure, shortened: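 Absorbance at 485 nm from nitrocefin turnover (50 uM solution added), read at plateau, gives the read-out. Compounds in DMSO were incubated first with 2 nM final NDM-1 in pH 7.0 HEPES buffer containing 1 uM ZnSO4 and 0.01% Tween20.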

Row | SMILES | outcome
1 | COC(=O)C1=CCCN(C)C1 | inactive
2 | COc1ccc(C(=O)N2CCCC2=O)cc1 | inactive
3 | NC(=O)CN1CCCC1=O | inactive
4 | O=C(O)c1nn(Cc2ccc(Cl)cc2Cl)c2ccccc12 | inactive

Target: Glutathione peroxidase 1 (Homo sapiens) (UniProt P07203)
Sequence (P07203 whole entry, looked up): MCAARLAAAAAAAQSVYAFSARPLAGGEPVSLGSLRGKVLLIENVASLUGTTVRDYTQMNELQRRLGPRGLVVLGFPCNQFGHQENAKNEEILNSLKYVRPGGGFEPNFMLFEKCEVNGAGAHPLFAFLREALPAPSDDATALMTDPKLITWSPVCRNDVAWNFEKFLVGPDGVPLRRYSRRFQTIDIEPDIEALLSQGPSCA
Assay: Primary qHTS Assay for Inhibitors of Recombinant Selenoprotein Glutathione Peroxidase 1 (GPX1) (AID 1845191); further: nearly all actives have a fitted effect of over 65% in size
Conditions: recombinant GPX1, GR-coupled NADPH fluorescence, 15 min; series mostly up to 48.8 µM
Procedure, shortened: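 GR-coupled readout: NADPH consumption tracked by fluorescence, ex 340/em 450 nm, at t=0 and after 15 min at RT. Final mix 10 nM GPX1, 1 mM GSH, 0.5 mM CHP, 0.5 mM NADPH, 100 nM GR, 0.01% BSA, following 30 min enzyme–compound preincubation.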

Row | SMILES | outcome
5 | CCOC(=O)c1cncn1C(C)c1ccccc1 (stereo not given) | inactive
6 | COc1ccc2c(C(=O)c3ccc(Cl)cc3)c(C)n(CC(=O)O)c2c1 | inactive
7 | C[C@@H]1CN(C2CCC(C#N)(c3ccc(F)cc3)CC2)CC[C@]1(C(=O)O)c1ccccc1 (stereo not given in full) | inactive
8 | CCOC(=O)c1ncn2c1CN(C)C(=O)c1c(I)cccc1-2 | inactive
9 | CC(CC(C(N)=O)(c1ccccc1)c1ccccc1)N(C)C (stereo not given) | inactive
10 | Cc1ccc(N=CN(C)C=Nc2ccc(C)cc2C)c(C)c1 | inactive
11 | CCCOC(=O)Cc1ccc(OCC(=O)N(CC)CC)c(OC)c1 | inactive
12 | COP(=O)(OC)C(O)C(Cl)(Cl)Cl (stereo not given) | inactive
13 | CCCCCCCCC(=O)NCc1ccc(O)c(OC)c1 | inactive
14 | Nc1ccccc1C(=O)OCC(O)CO (stereo not given) | inactive
15 | C=CCN1CC[C@]23CCCC[C@H]2[C@H]1Cc1ccc(O)cc13 | inactive
16 | CC1=C2[C@H]3OC(=O)[C@@H](C)[C@@H]3CC[C@@]2(C)C=CC1=O | inactive
17 | C[C@@H]1O[C@@H](O[C@@H]2C=C3CC[C@@H]4[C@H](CC[C@]5(C)[C@@H](c6ccc(=O)oc6)CC[C@]45O)[C@@]3(C)CC2)[C@H](O)[C@H](O)[C@H]1O | inactive
18 | Clc1ccc(C(OCCN2CCCCC2)c2ccccc2)cc1 (stereo not given) | inactive
19 | CC#C[C@]1(O)CC[C@H]2[C@@H]3C[C@H](C)C4=CC(=O)CC[C@]4(C)[C@H]3CC[C@@]21C | inactive
20 | CCCCCCCCCCCC[N+](C)(C)CCOc1ccccc1 | inactive
21 | C[N+]1(C)[C@@H]2CC[C@H]1CC(OC(=O)C(CO)c1ccccc1)C2 (stereo not given in full) | inactive
22 | CCCC[N+]1(C)[C@@H]2CC(OC(=O)[C@H](CO)c3ccccc3)C[C@H]1[C@@H]1O[C@@H]12 (stereo not given in full) | inactive

Row | SMILES | outcome
23 | CC(C)(O)C(Cl)(Cl)Cl | inactive
24 | NC(=O)OCCCc1ccccc1 | inactive
25 | CC(C)[N+](C)(CCC(C(N)=O)(c1ccccc1)c1ccccc1)C(C)C | inactive
26 | Cc1nnc2n1-c1sc(CCC(=O)N3CCOCC3)cc1C(c1ccccc1Cl)=NC2 | inactive
27 | COC(=O)C1=CCCN(C)C1 | inactive
28 | O=C(O)CCCCCCNC1c2ccccc2CCc2ccccc21 | inactive
29 | CCC1(c2cccc(O)c2)CCCCN(C)C1 (stereo not given) | inactive
30 | C[C@]12Cc3nonc3C[C@@H]1CC[C@@H]1[C@@H]2CC[C@@]2(C)[C@H]1CC[C@]2(C)O | inactive
31 | O=C(O)Cc1ccccc1 | inactive
32 | CCOC(=O)NC(C)(C)Cc1ccc(Cl)cc1 | inactive
33 | O=C1CN2CCOC2(c2ccccc2Cl)c2cc(Cl)ccc2N1 (stereo not given) | inactive
34 | COP(=O)(OC)OC=C(Cl)Cl | inactive
35 | COc1ccc(C(=O)N2CCCC2=O)cc1 | inactive
36 | NC(=O)CN1CCCC1=O | inactive
37 | CN(C)C(=O)Oc1cc(OC(=O)N(C)C)cc(C(O)CNC(C)(C)C)c1 (stereo not given) | inactive
38 | C[C@@H]1C[C@@H]([C@H](O)CC2CC(=O)NC(=O)C2)C(=O)[C@@H](C)C1 | inactive
39 | O=C(O)c1nn(Cc2ccc(Cl)cc2Cl)c2ccccc12 | inactive
40 | CC(C)C(Br)C(=O)NC(N)=O (stereo not given) | inactive

Reference: PubChem BioAssay (NCATS)
